Bioassay records deposited in PubChem by several laboratories.
E coli growth-1: blocks Escherichia coli growth | OD600, 23 h; active compounds read low | OD600 absorbance (no concentration beside the values) | 330,000 compounds, 0.21% hits;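 active means OD600 absorbance below the run mean of sample wells minus 3.6 SD, in any replicate, cut at about 0.56 in these data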
Tat transport: E. coli Tat transport inhibition; 340,000 compounds, 0.036% hits; inhibition, % at 10 µM; E. coli MC4100 TorA-mCherry Tat export, fluorescence;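 active means mean replicate inhibition at least 50% and at least half of replicates individually reaching 50%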;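 further: exported cargo escapes ClpAP degradation while cytoplasmic cargo is degraded and loses fluorescence; 0% = median of neutral control wells and 100% = median of NaSCN control wells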
E coli growth-2: bacterial growth inhibition, counter-screen for AddAB inhibitors | E. coli V3065 growth, OD600 absorbance, 18 h | 330,000 compounds, 0.27% hits | inhibition, % at 11.9 µM;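 active means inhibition above the campaign's mean inhibition across all tested compounds plus 3 SD, cut at about 9.9% in these data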;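 further: uninfected addAB+ strain grown without phage in ampicillin broth; 0% = DMSO wells and 100% = ciprofloxacin 0.95 µg/ml wells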
phage Ecoli inh: E. coli growth loss with phage present; growth absorbance; inhibition, % at 11.9 µM; 360,000 compounds, 0.26% hits; in the data active means inhibition above about 11%
AddAB inh: less growth of phage-infected E. coli with AddAB; E. coli expressing H. pylori AddAB, absorbance growth; 330,000 compounds, 0.29% hits; AID 435030; inhibition, % at 11.9 µM; in the data active means inhibition above about 12%;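 further: 0% = vehicle wells of infected cells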
AddAB confirm: growth loss of T4-infected E. coli expressing H. pylori AddAB, confirmed | shares compounds with AddAB inh | E. coli V3065 expressing H. pylori AddAB, T4 phage, OD; T4 phage with gene 2 nonsense mutations | inhibition, % at 11.9 µM | 880 compounds, 64% hits;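 active means mean inhibition above a set limit taken from the earlier primary screen, cut at about 13% in these data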;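 further: higher means less bacterial growth since AddAB block lets phage replicate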
RecBCD counter: AddAB counter-screen: growth loss of RecBCD+ E. coli infected with mutant T4 phage; inhibition, % at 11.9 µM; 880 compounds, 73% hits; shares compounds with AddAB inh; E. coli V66 + mutant T4 phage, OD growth;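 active means mean inhibition above the mean of solvent-only control wells plus 3 SD, cut at about 4% in these data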;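 further: optical density read after an 18 h incubation at 37 °C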
bact viab count: counter-screen: bacterial growth inhibition. shares compounds with AddAB inh. bacterial viability, absorbance (AddAB counterscreen). inhibition, % at 11.9 µM. 880 compounds, 35% hits; in the data active means inhibition above about 25%
RecBCD conf: confirmation: growth loss of phage-infected RecBCD+ E. coli (RecBCD inhibitor screen). shares compounds with phage Ecoli inh. E. coli V66 + T4 2- phage, growth OD. inhibition, % at 11.9 µM. 890 compounds, 45% hits;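 active means mean inhibition over triplicates exceeding the hit threshold derived in the original primary screen, cut at about 11% in these data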
Ecoli viability: inhibits E. coli viability, flagging RecBCD hits as nonselective; absorbance (OD) growth; 890 compounds, 29% hits; AID 651983; shares compounds with phage Ecoli inh; inhibition, % at 11.9 µM; in the data active means inhibition above about 20%;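 further: E. coli strain V66 grown with compound alone and no phage infection; 0% = bacteria with DMSO vehicle only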
AddAB counter: growth loss of phage-infected AddAB E. coli, RecBCD counter-screen; 890 compounds, 45% hits; shares compounds with phage Ecoli inh; E. coli expressing H. pylori AddAB + T4 phage, OD growth; gene 2 mutant T4, recBCD-deleted host; inhibition, % at 11.9 µM;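 active means mean inhibition above the solvent-only control wells' mean plus 3 SD, cut at about 22% in these data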;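 further: higher means less bacterial growth from phage killing when AddAB is blocked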
* = called active by the depositor; nt = no result given; ! = not confirmed by another sample. Rows were chosen to be rich in hits. Some 0.5% of all compounds tested hit in one or more screens of this group.

SMILES	E coli growth-1	Tat transport	E coli growth-2	phage Ecoli inh	AddAB inh	AddAB confirm	RecBCD counter	bact viab count	RecBCD conf	Ecoli viability	AddAB counter
O=C(OCc1ccccc1)N1CCCC1C=CCN1CCOCC1 (stereo not drawn)	0.71	nt	nt	nt	nt	nt	nt	nt	nt	nt	nt
Cc1nnc(SCC2=C(C(=O)O)N3C(=O)C(NC(=O)Cn4cnnn4)C3SC2)s1 (stereo not drawn)	0.062*	0	-1	100*	-3	nt	nt	nt	104*	106*	1
O=C(CSc1nnc(-c2ccccc2O)n1Cc1ccccc1)NNC(=O)c1ccccc1O	0.6	18	14*	13*	25*	5	5.9*	5	4	5	8
Nc1nc(N)c2c(ccc3nccc32)[nH]1	nt	11	95*	96*	93*	97*	91*	102*	101*	103*	102*
Nc1c(Cl)ncnc1N/N=C/c1ccccn1	nt	nt	-2	30*	2	nt	nt	nt	38*	49*	37*
CCCNC(=O)c1cn(CC)c2cc(N3CCN(C)CC3)c(F)cc2c1=O	0.049*	81*	100*	100*	98*	102*	101*	101*	103*	104*	103*
CCCc1nnc(NC(=O)c2cn(CC)c3cc(N4CCN(C)CC4)c(F)cc3c2=O)s1	0.07*	nt	97*	43*	99*	99*	91*	101*	42*	72*	98*
O=C(CNC(=O)c1ccncc1)NN=Cc1ccc(Br)cc1	0.66	nt	nt	nt	nt	nt	nt	nt	nt	nt	nt
Cc1nccn1CC(=O)NN=Cc1c[nH]c2ccccc12	0.68	nt	nt	nt	nt	nt	nt	nt	nt	nt	nt
CCc1nnc(NS(=O)(=O)c2ccc(N=CC3=C(O)CC(C)(C)CC3=O)cc2)s1	0.69	-4	11*	14*	17*	11	5.9*	16	8	4	21*
Cn1ccsc1=NC(=O)c1ccc([N+](=O)[O-])o1	0.062*	12	99*	100*	99*	nt	nt	nt	99*	101*	101*
CO[C@H]1/C=C/O[C@@]2(C)Oc3c(C)c(O)c4c(O)c(c5c(c4c3C2=O)NC2(CCN(CC(C)C)CC2)N=5)=NC(=O)/C(C)=C\C=C\[C@H](C)[C@H](O)[C@@H](C)[C@@H](O)[C@@H](C)[C@H](OC(C)=O)[C@@H]1C	nt	107*	nt	95*	nt	nt	nt	nt	95*	99*	100*
Cc1cccc(C)c1OCc1cc(C(=O)N(C)Cc2nc3ccccc3[nH]2)no1	0.57	-10	17*	14*	26*	19*	11*	16	11	14	38*
N#Cc1nccnc1S(=O)(=O)c1cccs1	0.49*	nt	13*	18*	19*	64*	17*	16	17*	16	33*
CC(C)N1CCc2c(sc(NC(=O)c3ccc([N+](=O)[O-])o3)c2C(N)=O)C1	nt	31	100*	34*	100*	102*	48*	103*	38*	62*	103*
CCn1cc(C(=O)O)c(=O)c2cc(F)c(N3CCN(C(=S)NC(=O)c4ccccc4)CC3)cc21	0.077*	21	101*	82*	101*	99*	100*	103*	100*	100*	100*
CCC(=O)NC(c1ccco1)c1cc(Cl)c2cccnc2c1O (stereo not drawn)	0.71	4	15*	13*	16*	5	11*	1	2	4	18
c1cnc2c(c1)ccc1cccnc12	0.33*	-1	12*!	12*	12*!	13*	20*	7	10	10	6
Cn1ncc(Cl)c1C(=O)NN=Cc1cccc(OC2CSC2)c1	0.73	nt	nt	nt	nt	nt	nt	nt	nt	nt	nt
COc1ccc(Cl)cc1C(Nc1cccnc1)c1ccc2cccnc2c1O (stereo not drawn)	0.72	2	23*	16*	14*	8	12*	8	7	9	6
CCn1ccc(=O)c2cc3c(cc21)OCO3	0.68	14	2	0	3	nt	nt	nt	nt	nt	nt
CN(C)c1ccc(Sc2ccc3nc(N)nc(N)c3c2)cc1	nt	nt	nt	99*	nt	nt	nt	nt	64*	68*	82*
Cc1nnc(NN=Cc2ccc(-c3ccccc3[N+](=O)[O-])o2)n1N	0.62	nt	nt	nt	nt	nt	nt	nt	nt	nt	nt
CC(NC(=O)Nc1cccc([N+](=O)[O-])c1)(C(F)(F)F)C(F)(F)F	0.63	-11	0	14*	4	nt	nt	nt	7	7	6
O=c1[nH]c(=O)n([C@H]2C[C@H](O)[C@@H](CO)O2)cc1C(F)(F)F	nt	16	9	11*	13*	40*	9.6*	13	17*	13	26*
SMILES	E coli growth-1	Tat transport	E coli growth-2	phage Ecoli inh	AddAB inh	AddAB confirm	RecBCD counter	bact viab count	RecBCD conf	Ecoli viability	AddAB counter
CC(C)c1c(C(=O)NN=C2CCc3ccccc32)nnn1-c1nonc1N	0.71	nt	nt	nt	nt	nt	nt	nt	nt	nt	nt
CC(=NNC(=O)CNc1cccc(C)c1)c1ccc(Br)s1	0.72	nt	nt	nt	nt	nt	nt	nt	nt	nt	nt
O=C(NNC(=O)c1cc(Br)ccc1Cl)c1csc(N2CCOCC2)n1	0.73	5	-3	-1	3	nt	nt	nt	nt	nt	nt
CC(=O)Nc1ccc(S(=O)(=O)N2CCN(C(=O)C(=O)c3cccc(C(F)(F)F)c3)CC2)cc1	nt	nt	nt	1	nt	nt	nt	nt	nt	nt	nt
CCCCCC[N+](C)(C)CCSSCC[N+](C)(C)CCCCCC	0.65	0	0	1	0	nt	nt	nt	nt	nt	nt
O=C(NCc1ccco1)C1CCN(S(=O)(=O)c2ccccc2C(F)(F)F)CC1	0.69	3	-1	1	-2	nt	nt	nt	nt	nt	nt
COCCNC(=O)C(C#N)=Cc1ccc(CNC(=O)C(=O)Nc2ccc(C)c(C)c2)o1	0.73	nt	nt	nt	nt	nt	nt	nt	nt	nt	nt
O=C1C=C(C=Cc2ccccc2)CC(c2ccc3c(c2)OCO3)C1 (stereo not drawn)	0.7	nt	nt	nt	nt	nt	nt	nt	nt	nt	nt
COc1ccc2c(c1)c(C(=O)NN=Cc1ccc(O)c(O)c1)c(C)n2C	0.64	nt	nt	nt	nt	nt	nt	nt	nt	nt	nt
O=C(NN=Cc1ccc([N+](=O)[O-])cc1)C(=O)N1CCCC1	0.69	nt	nt	nt	nt	nt	nt	nt	nt	nt	nt
O=C(NCc1nc2ccccc2[nH]1)C1=CC(c2ccccc2)CC(OCc2ccc(CO)cc2)O1 (stereo not drawn)	0.72	nt	nt	nt	nt	nt	nt	nt	nt	nt	nt
Oc1ccc(N=Nc2ccc3c(c2)OCCO3)c2ncccc12	0.71	-6	9	11*	13*	13*	9.6*	9	9	10	14
